About 430 (0.12%) of roughly 360,000 compounds were called active.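 How the source made its calls: active means inhibition above the campaign mean plus 3 SD, with each screening campaign given its own cutoff (cut at about 60% in these data); inactive means the rest.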 The entries come from a sample that favours actives as a whole.

As a reminder, the inhibition is the relative decrease from the control value, in per cent.

Chain of Nuclear receptor coactivator 1 (Homo sapiens) (Q15788 whole entry, looked up, the tested form may be a part): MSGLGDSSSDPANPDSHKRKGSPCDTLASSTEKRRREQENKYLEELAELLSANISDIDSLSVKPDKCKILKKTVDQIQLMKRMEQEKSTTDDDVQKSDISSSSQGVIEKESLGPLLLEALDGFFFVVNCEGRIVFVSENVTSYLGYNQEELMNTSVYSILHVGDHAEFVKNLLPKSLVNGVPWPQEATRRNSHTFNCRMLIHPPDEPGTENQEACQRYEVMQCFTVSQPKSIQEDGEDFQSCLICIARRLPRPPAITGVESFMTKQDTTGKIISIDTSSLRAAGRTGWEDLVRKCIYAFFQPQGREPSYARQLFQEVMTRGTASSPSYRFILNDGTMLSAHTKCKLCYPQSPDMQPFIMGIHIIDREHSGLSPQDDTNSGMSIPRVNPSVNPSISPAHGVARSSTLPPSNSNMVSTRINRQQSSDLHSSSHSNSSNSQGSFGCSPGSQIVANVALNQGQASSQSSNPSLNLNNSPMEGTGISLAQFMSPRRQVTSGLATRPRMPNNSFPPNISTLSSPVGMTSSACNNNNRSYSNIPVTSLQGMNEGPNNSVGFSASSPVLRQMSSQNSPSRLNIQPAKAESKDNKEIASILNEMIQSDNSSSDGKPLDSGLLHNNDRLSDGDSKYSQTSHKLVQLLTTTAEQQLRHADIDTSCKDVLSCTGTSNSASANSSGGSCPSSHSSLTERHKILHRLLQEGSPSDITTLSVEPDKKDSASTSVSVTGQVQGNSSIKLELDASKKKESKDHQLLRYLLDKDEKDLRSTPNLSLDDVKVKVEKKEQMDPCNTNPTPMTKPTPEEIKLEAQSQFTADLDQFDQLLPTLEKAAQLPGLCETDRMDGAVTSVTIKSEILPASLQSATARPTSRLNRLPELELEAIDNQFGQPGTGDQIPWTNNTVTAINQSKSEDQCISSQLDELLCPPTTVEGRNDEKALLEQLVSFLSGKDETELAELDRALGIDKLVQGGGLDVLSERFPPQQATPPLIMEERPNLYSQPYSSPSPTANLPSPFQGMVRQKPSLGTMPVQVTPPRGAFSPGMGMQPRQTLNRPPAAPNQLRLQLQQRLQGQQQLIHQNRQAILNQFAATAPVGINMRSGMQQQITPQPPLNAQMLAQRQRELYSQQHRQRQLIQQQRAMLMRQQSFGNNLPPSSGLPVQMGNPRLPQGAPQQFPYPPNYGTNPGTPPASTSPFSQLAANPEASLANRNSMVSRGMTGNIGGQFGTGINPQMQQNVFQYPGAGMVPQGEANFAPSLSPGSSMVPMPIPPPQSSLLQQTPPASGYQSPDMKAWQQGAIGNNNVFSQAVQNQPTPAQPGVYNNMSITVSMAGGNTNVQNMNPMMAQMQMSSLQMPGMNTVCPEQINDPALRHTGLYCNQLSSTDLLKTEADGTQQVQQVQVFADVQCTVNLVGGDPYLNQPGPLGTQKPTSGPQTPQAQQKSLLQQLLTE

The experiment has as its target Nuclear receptor coactivator 1 (Homo sapiens) (UniProt Q15788). The experiment can be described thus: NCOA1 GAL4-fusion reporter inhibition – cell-based, luminescence, primary screen (AID 588354).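 Further: 0% = DMSO treated cells and 100% = gossypol at 36 µM.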 Particulars: HEK293 GAL4-SRC1 luciferase reporter, at 3.6 µM, stronger effect = higher value. For orientation: A reporter such as luciferase makes a cellular process visible.
In the case of `CCC(C)(O)C(=O)OC1C(=O)OC2CC3C(C)=CC(=O)C(O)C3(C)C3C4(O)OCC23C1C(C)C4O` (stereo not given), the inhibition is 95.5% (active).

Turning to `CC1CCC(N(C)C2CCN(C)CC2)CC1` (stereo not given), the inhibition is 9.39% (inactive).

`CNC(=O)N(C)c1nnc(C(C)(C)C)s1`: the inhibition was -3.52% (inactive).

Regarding `COC(=O)C1=C(c2ccc(Cl)c(C(F)(F)F)c2)C[C@@H]2CC[C@H]1N2C(=O)NC(C)C`, the inhibition was 1.75% (inactive).

`Cc1cccc(-n2c(C)nc3cc(C(=O)N4CCC5(CC4)OCCO5)ccc32)c1`: the inhibition is 7.63% (inactive).

For the compound `Cc1ccccc1NC(=O)COC(=O)c1cc(C)n(C2CC2)c1C`, the inhibition was -22.1% (inactive).

Take `CCC1(C)CC(CCNCc2ccc(N(C)C)cc2)(c2ccc(F)cc2)CCO1` (stereo not given): the inhibition is -23.1% (inactive).

As for `COC1C(O)C(C)OC(OC2CCC3(C=O)C(CCC4C3CCC3(C)C(C5=CC(=O)OC5)CCC43O)C2)C1O` (stereo not given), the inhibition is 90.4% (active).

`CCOc1ccc(-c2cc(C)[n+](CCN(CC)CC)c(-c3ccc(OCC)cc3)c2)cc1`: the inhibition is 62% (active).

With `CC(=O)OC1C2(CC3N4C(=O)C5(CO)SSC4(CC31O)C(=O)N5C)OC(C)C(C)(C)C2=O` (stereo not given), the inhibition is 23.6% (inactive).

Regarding `N[C@@H](Cc1c[nH]c2ccccc12)c1nnc(SCc2c(F)cccc2Cl)o1`, the inhibition is -58.9% (inactive).

In the case of `Cn1cc(C(=O)OCC(=O)N2CCCC2)c2ccccc21`, the inhibition was -5.08% (inactive).

Turning to `CCOC(=O)CC(SP1(=S)OCC2(CCCCO2)C(C2CCCCO2)O1)C(=O)OCC` (stereo not given), the inhibition is -3.46% (inactive).

Consider `C[C@]12CC[C@H](O)C[C@H]1CC[C@@H]1C2CC[C@]2(C)[C@@H](C3=CC(=O)OC3)[C@@H](O)C[C@]12O` (stereo not given in full), for which the inhibition was 53.1% (inactive).

Consider `O=C(COc1ccc2ccccc2c1)N1CCN(Cc2ccncc2)CC1`, for which the inhibition is -6.36% (inactive).

The values above are taken from PubChem BioAssay AID588354 (The Scripps Research Institute Molecular Screening Center, 2011).
